High-throughput results deposited in PubChem by several laboratories.
Rows were chosen to be rich in hits. Some 3.6% of all compounds tested hit in one or more screens of this group.
MazF activator – activators of E. coli MazEF toxin-antitoxin RNase, primary screen, biochemical, fluorescence, uHTS | Endoribonuclease toxin MazF (Escherichia coli (strain K12)), P0AE70 | FAM/BHQ RNA-DNA oligo cleavage fluorescence, 5 h | activation, % at 20 µM | 350,000 compounds, 0.32% hits; in the data active = activation above about 50%
BoNT F protease – BoNT/F light chain protease inhibitors, primary screen, biochemical, flow cytometry, MLPCN library; 360,000 compounds, 0.22% hits; Multiplex microsphere protease cleavage assay; Botulinum neurotoxin type F light chain protease (Clostridium botulinum); inhibition, % at 10 µM; AID 588497, 2011; in the data active = inhibition above about 35%, passing the limit was not always enough; inconclusive = no clear call, values can overlap the other calls
BoNT A protease – BoNT/A light chain protease inhibitors, primary screen, biochemical, flow cytometry, MLPCN library; multiplex microsphere protease substrate cleavage; inhibition, % at 10 µM; 360,000 compounds, 0.17% hits; AID 588499, 2011
Bead autofluor – counter-screen for toxin protease inhibitors: compound fluorescence. 360,000 compounds, 3.1% hits. compound autofluorescence counterscreen, microsphere flow cytometry; stronger effect = higher value. fluorescence intensity (concentration not given with the values). AID 624483; in the data active = fluorescence intensity above about 16000; inconclusive = no clear call, values can overlap the other calls
Anthrax LF inh2 – Bacillus anthracis LF protease inhibitors, primary screen, biochemical, multiplex microsphere, MLPCN library | AID 588501, 2011 | inhibition, % at 10 µM | multiplex microsphere protease cleavage assay | 360,000 compounds, 0.12% hits
Of the large screens only hits and unclear results are named; the others gave an inactive call. Cut-off read from the data, not from the text of the source, unless noted: active = inhibition above about 30%; inconclusive = no clear call, values can overlap the other calls; inactive = below that.

CN1/C(=C/C=C(C#N)C#N)C(C)(C)c2ccccc21	MazF activator active
Cc1nc2ccc(NC(=O)c3cccc(C(F)(F)F)c3)cc2o1	Bead autofluor 22143
O=C(Oc1c(-c2ccccc2)c(=O)n2c3c(cccc13)CC2)c1ccccc1	none
Cc1ccc(S(=O)(=O)NOCc2ccccc2)cc1	none
Cc1cc(C)nc(SCC(CSc2nc(C)cc(C)n2)C(=O)O)n1	none
CCOC(=O)N1CCN(C(=O)C2CCC(=O)N(Cc3ccccc3OC)C2)CC1 (centres undefined)	none
CCC[C@@H]1C=C(C(=O)OCC)[C@H](c2ccccc2)N1S(=O)(=O)c1ccc(C)cc1	none (no result: MazF activator)
COc1cccc(NC(=O)C2CCN(C(=O)[C@@H]3Cc4ccccc4CN3)CC2)c1	none
CCn1c(SCC(=O)Nc2cccc(OC)c2)nnc1-c1ccc(Cl)cc1	BoNT A protease inconclusive, Bead autofluor 21821
NC(=O)CN1C(=O)C(=O)N(Cc2cccc(C(F)(F)F)c2)C1=O	none
Cc1ccc(Nc2nc(N)nc(CN3CCN(Cc4ccc5c(c4)OCO5)CC3)n2)cc1Cl	Bead autofluor 23185
COc1ccccc1Cc1c(-c2ccc(OC)c(OC)c2)nc2cc(C)c(Br)c(C)n12	none (no result: MazF activator)
CC(C)c1ccc(NC(=O)Nc2nnc([C@@H]3C[C@H](O)[C@@H](CO)O3)s2)cc1	none (no result: MazF activator)
CC1CCCN(CC(O)CN)C1 (centres undefined)	Bead autofluor 17684
CN(C)/C=C/C(=O)c1ccc2noc(-c3cccc(F)c3)c2c1	none
CCn1c(=O)cc(NC2=NCC(C)CN2c2cccc(Cl)c2)n(C)c1=O (centres undefined)	BoNT A protease inconclusive, Bead autofluor 19894
Nc1nc(C2C(=O)CCCC2=O)cs1	Bead autofluor 24150
Cc1ccc(Cl)cc1N1CCN(C(=O)CSc2nnc3n2C(C)(C)Cc2ccccc2-3)CC1	none
CSc1ncc(C(=O)Nc2ccccc2F)c(-c2ccccc2)n1	none
Cc1ccc(C(=O)N2CCC(C(=O)c3ccc(Cl)cc3)CC2)cc1	none
N#Cc1ccc(N2C(=O)[C@@H]3C(C(=O)c4ccc5ccccc5n4)=NN[C@@H]3C2=O)cc1	MazF activator 120
Cc1ccc(Nc2nc(N)nc(CN3CCN(c4ccccc4)CC3)n2)cc1Cl	BoNT A protease inconclusive, Bead autofluor 21461
CCOc1ccc(CN2CCNC(=O)C2CC(=O)NC2CCOCC2)cc1 (centres undefined)	none
CCC(=NCc1cccnc1)c1c(O)n(C2CCCCC2)c(=O)[nH]c1=O	Bead autofluor 20661
CCOc1ccc(C2C(C#N)=C(N)SC(N)=C2C#N)cc1OCC	none
O=c1c2ccccc2sn1-c1cc(S(=O)(=O)N2CCOCC2)ccc1N1CCCC1	BoNT A protease inconclusive, Bead autofluor 20573
CCN(CC)C(=O)c1ccc(NS(=O)(=O)c2ccccc2)cc1	none
Cc1cnn(C(=O)c2oc3ccccc3c2C)c1	Bead autofluor 22067
O=C(Nc1cccc(Cl)c1)N1CCc2ccccc2C1	none (no result: BoNT F protease, BoNT A protease, Bead autofluor, Anthrax LF inh2)
C=CCn1cccc(/C=C/C(=O)c2ccc(C(C)(C)C)cc2)c1=S	BoNT A protease 29.9
Cc1ccc(Cl)c(OCC(=O)NCc2ccco2)c1	BoNT A protease inconclusive, Bead autofluor 21508
O=C(CSc1ncccn1)NCc1ccccc1Cl	BoNT A protease inconclusive, Bead autofluor 21734
O=C(NC1(C(F)(F)F)C(=O)Nc2c1c(=O)[nH]c(=O)n2Cc1ccccc1)c1ccc(Cl)cc1 (centres undefined)	Bead autofluor 16519
O=C(Nc1ccccc1Cl)N1CCSc2ccccc21	none
COC(=O)c1ccc(-n2nnnc2SCC(=O)NCc2cccc(C(=O)O)c2)cc1	none
O=C(COc1ccccc1[N+](=O)[O-])N/N=C/c1cccs1	none
CCc1cc(=O)oc2c3c(cc(OCC(=O)NCCCOC)c12)OC(C)(C)CC3	none
Cc1nc2nc(Cc3ccccc3)nn2c(C)c1Cl	Bead autofluor 22300
CCC(c1nc2ccccc2c(=O)n1CCN1CCOCC1)N1C(=O)c2ccccc2C1=O (centres undefined)	Bead autofluor 20159
CCc1nc2ccc(C(=O)NCc3ccc(OC)cc3)cn2c1N(CC)CCOC	none (no result: MazF activator)
COC(=O)c1ccccc1OP1(=O)COc2ccccc2OC1	BoNT A protease inconclusive, Bead autofluor 22712
CCn1nnc(NC(=O)CSc2ccc(Cl)cc2)n1	Bead autofluor 24449
CCN(CC)c1nc(C(N)=O)cc(-c2ccccc2)n1	none
CCn1nnc(NC(=O)c2cc3ccccc3o2)n1	Bead autofluor 21445
S=c1[nH]nc(-c2ccccc2)n1C1C=CCCC1 (centres undefined)	Bead autofluor 16741
O=C(CN1C(=O)C2CCCN2c2ncc(Cl)cc21)NCc1ccc2c(c1)OCO2 (centres undefined)	none
NC(=O)CCS(=O)(=O)c1ccc(Cl)cc1	none
Cc1cc(NC(=O)C(C)SCC(=O)N(Cc2ccccc2)c2ccccc2)no1 (centres undefined)	none
CC(=O)Nc1cc(-c2nn(CC(=O)N3CCCCC3)c(=O)c3ccccc23)ccc1N1CCOCC1	none
CCCC[C@@H]1Cc2[nH][nH]c(=O)c2[C@H](c2ccc3ccccc3c2)O1	none (no result: MazF activator)
O=[N+]([O-])c1ccccc1OCCOc1ccccc1[N+](=O)[O-]	none
CCCNC(=O)c1c(N)n(Cc2ccc3c(c2)OCO3)c2nc3ccccc3nc12	Bead autofluor 23041
COc1ccc(-c2oc(NC(=O)CCl)c(C#N)c2-c2ccc(OC)cc2)cc1	none
Cc1ccc(NC(=O)Cc2nnc(SCC(=O)c3ccc(Br)cc3)n2C)cc1	Bead autofluor 21836
CC1CCCC(C)N1C(=O)COC(=O)CCC(=O)c1ccc(F)cc1 (centres undefined)	none
O=C1CC(=O)N(CCc2ccccc2)C(=O)N1CCc1ccccc1	Bead autofluor 22637
CCOC(=O)CC(=O)CSc1nc2c(sc(=S)n2-c2ccccc2)c(=O)[nH]1	BoNT A protease inconclusive, Bead autofluor 21967
C#CCn1c(S(=O)(=O)Cc2ccc(C)cc2)nc(-c2ccccc2)c1-c1ccccc1	Bead autofluor 17325
CC(=O)C(Cc1ccccc1)NC(=O)COC(=O)c1ccc(-n2cnnn2)cc1 (centres undefined)	none
COC(=O)[C@]1(C)N[C@H](c2ccc(SC3CCCCC3)c(OC)c2)[C@@H]2C(=O)N(C)C(=O)[C@@H]21	none
Cc1ccc(-c2nc3ccccc3c(=O)n2-c2cccnc2)cc1	none
O=C(c1ccccc1Oc1ccc([N+](=O)[O-])cc1)N1CCOCC1	Bead autofluor inconclusive
